D3 antag – D3 dopamine receptor (human) antagonism; P35462; D3R cells, DiscoveRx beta-arrestin luminescence, antagonist mode; active compounds read low; max response, negative = inhibition, %; 360,000 tested, 2.5% active; in the data active means max response below about -50%; inconclusive means no clear call, values can overlap the other calls; further: on the % scale 0 is the no-effect control and ±100 the full control effect
Target sequence (P35462 whole entry, looked up): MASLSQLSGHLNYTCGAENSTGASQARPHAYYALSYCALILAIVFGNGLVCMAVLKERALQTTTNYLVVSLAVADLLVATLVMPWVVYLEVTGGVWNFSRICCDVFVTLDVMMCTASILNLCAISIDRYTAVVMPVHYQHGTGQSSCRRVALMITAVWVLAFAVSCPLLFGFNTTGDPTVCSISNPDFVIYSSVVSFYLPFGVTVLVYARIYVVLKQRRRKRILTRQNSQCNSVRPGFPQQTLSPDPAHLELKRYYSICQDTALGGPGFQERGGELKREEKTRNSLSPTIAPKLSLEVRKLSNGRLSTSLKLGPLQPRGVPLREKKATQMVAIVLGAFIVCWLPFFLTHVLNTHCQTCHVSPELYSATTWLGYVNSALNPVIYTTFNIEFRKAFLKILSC
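Cells expressing the human receptor were seeded at 1500 cells/well, incubated overnight at 37 degrees C in 5% CO2, then exposed to library compounds with dopamine controls for 90 minutes at 37 degrees C before luminescent detection.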
S2 tox – cell viability loss in ATXN counter-screen; 400,000 tested, 0.49% active; S2 cells (HEK-293 line with an ATXN2-luciferase reporter) viability, CellTiter-Fluor protease fluorescence, 24 h; Potency, µM (titrated, usually from 56.7 µM), hits mostly cytotoxic; AID 651635; further: potency means the concentration at half of the fitted maximal effect; nearly all actives have a fitted effect of over 40% in size
DRD3 agonist – agonists of human D3 dopamine receptor | D3R DiscoveRx beta-arrestin cells, luminescence, 90 min | max activation, % | 410,000 tested, 0.58% active | AID 652048; in the data active means max activation above about 30%; further: 0% is about no effect
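Agonist-mode cell screen: cells plated at 1500/well and incubated overnight at 37 °C, then exposed to library compounds for 90 min at 37 °C. Detection reagent was added for 30–60 min at room temperature, and luminescence was read.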
IL1B secr inh – inhibitors of inflammasome signaling (IL-1 beta secretion) | THP-1 LPS/ATP IL-1B secretion, AlphaLISA, 16 h; active compounds read low | activity change, % at 57.5 µM | 360,000 tested, 4.7% active | AID 743279; in the data active means activity change below about -50%; inconclusive means mostly about -30% to -49%; further: on the % scale 0 is the no-effect control and ±100 the full control effect
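Secreted IL-1B measured by AlphaLISA bead assay after 16 h compound exposure of THP-1 cells; compounds (final up to 57.5 uM) added 1 h before LPS (250 ng/mL) and ATP (1.25 mM) stimulation; lower signal means less secretion.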
a7 integrin act – activators of alpha7 integrin expression for muscular dystrophy | 350,000 tested, 0.064% active | Potency, µM (doses to about 38.3 µM), without a hit: at the highest dose activation, usual class: activators | alpha7betagal myoblasts, beta-gal FDG fluorescence, 48 h | AID 624291;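 further: potency means the concentration at half of the fitted maximal effect; 100% = response of the positive control SU9516; nearly all actives have a fitted effect of over 60% in size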
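alpha7betagal+/- myoblasts (passage 13, 250/well) treated 48 h at 37C with compounds at 1:260 dilution of DMSO stock. Lysed, then beta-galactosidase activity read as FDG fluorescence (ex 480/em 540) after 30 min, with pre-read for autofluorescence.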
ATXN2 expr inh – ATXN2 expression inhibition; HEK-293 ATXN2-luciferase reporter, luminescence, 24 h; Potency, µM (top dose mostly 57 µM), for inactives: at the top dose activity change, negative = inhibition, hits mostly inhibitors; 360,000 tested, 0.72% active; further: potency means the concentration at half of the fitted maximal effect; on the % scale 0 is the no-effect control and ±100 the full control effect; nearly all actives have a fitted effect of over 55% in size
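ATXN2-luciferase reporter cells (luciferase flanked by upstream and downstream ATXN2 gene portions) were treated 24 h at 37 °C with compounds at up to 57 uM. SteadyGlo luminescence gave expression; GF-AFC fluorescence gave viability.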
* marks the source's active call; other numbers are inactive results. Shown are actives, neighbours in structure and some others; about 7% of the full set was active somewhere. Unless noted, the call rests on the fitted dose curve; in most records, active means well fitted curve in the direction sought with a large enough effect; inconclusive means small, poorly fitted or top-dose-only effect, or another doubt; inactive means no such curve, though single readings can be large; an effect the other way counts as inactive or inconclusive.

Cc1cc(N2CCN(C)CC2)nc2ccc(NC(=O)CCC(=O)NCCC3=CCCCC3)cc12 was read as D3 antag -53.2*, S2 tox inconclusive, DRD3 agonist -49.7, IL1B secr inh 22.1, a7 integrin act -13.2% and ATXN2 expr inh 4.5%.
`COc1ccc(N(C(=O)/C=C/C(=O)Nc2cc(C)on2)C(C(=O)NC2CCCC2)c2ccccc2C)cc1` (stereo not drawn) gave D3 antag -15.4, S2 tox inconclusive, DRD3 agonist -1.0, IL1B secr inh -86.5* and a7 integrin act -52.8%.
CN1CCN(c2nc3c(c(=O)n(C)c(=O)n3C)n2CCSc2nnnn2-c2ccccc2)CC1 was read as D3 antag -17.2, S2 tox inactive, DRD3 agonist -8.5, IL1B secr inh 2.1, a7 integrin act 19.8% and ATXN2 expr inh -9.1%.
CN1CCC[C@H]1CCNc1ccc2c(=O)c3ccccc3n(C)c2c1 was read as D3 antag 34.9, DRD3 agonist 0.1, IL1B secr inh -71.6*, a7 integrin act -11.6% and ATXN2 expr inh inconclusive.
Screening COCCCNC(=O)C1CCCN(S(=O)(=O)c2ccc3c(c2)oc(=O)n3C)C1 (stereo not drawn) returned S2 tox inconclusive, DRD3 agonist 6.6 and ATXN2 expr inh -2.6%.
Screening O=C(COC(=O)CNC(=O)c1ccc(Cl)cc1Cl)NC(=O)NCc1ccccc1 returned D3 antag 6.3, S2 tox inactive, DRD3 agonist -3.2, IL1B secr inh -16.3, a7 integrin act 0.7% and ATXN2 expr inh -4.8%.
COc1ccc(Cn2c(-c3ccc(Br)cc3)c[n+]3ccccc23)cc1 was read as D3 antag -11.4, S2 tox inactive, DRD3 agonist 1.6, IL1B secr inh -61.1*, a7 integrin act -48.9% and ATXN2 expr inh -1.8%.
O=C(NNC1CC(=O)N(c2ccc(Br)cc2)C1=O)c1cccnc1 (stereo not drawn) was read as D3 antag 23.0, S2 tox inactive, DRD3 agonist 3.5, IL1B secr inh 0.0 and a7 integrin act -11.6%.
Cc1cc(Cn2nc(C(=O)NCc3cccc(Br)c3)cc2-c2ccccc2)on1 was read as D3 antag -6.1, S2 tox inactive, DRD3 agonist -26.2, IL1B secr inh -57.6*, a7 integrin act 6.3% and ATXN2 expr inh -34.9%.
Screening Cc1ccccc1N=C1NC(=O)/C(=C/c2cccn2C)S1 returned D3 antag -14.9, S2 tox inconclusive, DRD3 agonist -16.7, IL1B secr inh -1.3 and a7 integrin act 5.0%.
COc1cc(/C=N/NC(=O)c2nnn(-c3nonc3N)c2C(C)C)ccc1OCc1ccc(F)cc1 was read as D3 antag 74.5, S2 tox inactive, DRD3 agonist 56.7*, IL1B secr inh inconclusive, a7 integrin act -21.2% and ATXN2 expr inh -21.1%.
Screening O=S(=O)(NC(=S)c1ccccc1)c1ccc(F)cc1 returned D3 antag -11.5, S2 tox inactive, DRD3 agonist 1.3, IL1B secr inh 17.4, a7 integrin act -9.2% and ATXN2 expr inh 0.7%.
Screening Cc1ccc(Cl)cc1NC(=O)COC(=O)CN1C(=O)C2CCCCC2C1=O (stereo not drawn) returned D3 antag 0.1, S2 tox inactive, DRD3 agonist -1.9, IL1B secr inh 10.8, a7 integrin act 32.0% and ATXN2 expr inh -4.4%.
`Cc1cccc(NCC(=O)N/N=C\c2cccc(Oc3ccccc3)c2)c1` gave D3 antag 15.7, S2 tox inconclusive, DRD3 agonist 9.4, IL1B secr inh -1.3, a7 integrin act -17.3% and ATXN2 expr inh -28.5%.
Screening CCOc1ccc(NC(=O)CN2C(=O)CCSc3ccc(S(=O)(=O)N4CCCC4)cc32)cc1 returned D3 antag 0.0, S2 tox inactive, DRD3 agonist -0.8, IL1B secr inh 9.0, a7 integrin act 12.1% and ATXN2 expr inh 5.0%.
`O=C(c1ccccc1)N1CCSc2sccc2C1=O` gave D3 antag -1.1, S2 tox inactive, DRD3 agonist -0.8, IL1B secr inh 5.5, a7 integrin act 11.6% and ATXN2 expr inh 4.74µM*.
